HCV inhibitor = blocks hepatitis C virus. actives 3.4% (n = 340,000). Huh7.5.1 HCVcc-Cre infection, luciferase reporter, 44 h. Potency, µM (series often up to 41.8 µM), for inactives: at the top dose activity change, negative = inhibition, usual class: inhibitors. AID 651820; further: potency means the concentration at half of the fitted maximal effect
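After 44 h co-culture of compound, cells and HCVcc-Cre (~0.5 moi), substrate is added for 15 min at room temperature and luciferase measured over 15 sec. Cells were seeded at 1,000/well and pre-cultured 4 h.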
LASV entry inh = inhibitors of Lassa virus binding or cell entry | Lassa virus pseudotype entry inhibition, cell reporter | Potency, µM (highest dose often 37.9 µM), for the others: at the top dose activity change, negative = inhibition, usual class: inhibitors | actives 1.2% (n = 300,000); calls by dose curve; tested in HEK293 cells; further: potency means the concentration at half of the fitted maximal effect; nearly all actives have a fitted effect of over 50% in size
FBPA Giardia inh = blocks Giardia fructose-bisphosphate aldolase activity. purified Giardia FBPA. Potency, µM (titrated, usually from 59.6 µM), for inactives: top-dose activity, negative = inhibition, usual class: inhibitors. actives 0.71% (n = 290,000). AID 2451; further: potency means the concentration at half of the fitted maximal effect; nearly all actives have a fitted effect of over 55% in size
Target sequence (A8B2U2 whole entry, looked up): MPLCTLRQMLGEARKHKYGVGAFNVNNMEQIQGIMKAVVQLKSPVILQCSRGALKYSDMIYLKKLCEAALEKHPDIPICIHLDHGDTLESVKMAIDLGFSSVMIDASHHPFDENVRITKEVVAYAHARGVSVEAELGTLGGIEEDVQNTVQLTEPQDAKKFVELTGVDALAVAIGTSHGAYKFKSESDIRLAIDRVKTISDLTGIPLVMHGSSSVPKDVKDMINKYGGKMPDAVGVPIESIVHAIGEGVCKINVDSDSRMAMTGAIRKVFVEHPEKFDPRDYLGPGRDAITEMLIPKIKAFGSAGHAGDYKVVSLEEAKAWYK
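Giardia FBPA (40 nM reagent) was preincubated 10 min at RT with compound (up to 57.5 uM final), then substrate plus GAPDH/TPI/NAD/arsenate coupling system with diaphorase/resazurin was added; resorufin fluorescence (525/598 nm) was read after 20 min.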
HCMV inh = human cytomegalovirus inhibition. HFF cells, HCMV-luciferase reporter, 72 h; active compounds read low. activity change, negative = inhibition, % at 57.5 µM. actives 4.5% (n = 410,000); in the data active means activity change below about -60%; inconclusive means no clear call, values can overlap the other calls; inactive means above about -39%
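Screen run at 2 compound doses on HFFs infected with reporter HCMV, MOI 1 PFU/cell. Luciferase activity from cell lysates at 72 h post infection gave inhibition relative to buffer-only and Salinomycin wells.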
MARV entry inh = inhibitors of Marburg virus binding or cell entry; Marburg virus pseudotyped entry inhibition, cell reporter; Potency, µM (top dose mostly 37.8 µM), inactives show top-dose activity change, negative = inhibition, hits mostly inhibitors; actives 1.8% (n = 300,000); calls by dose curve; tested in HEK293 cells; further: potency means the concentration at half of the fitted maximal effect
FMDV antiviral = foot and mouth disease virus antiviral activity. FMDV antiviral cell-based qHTS. Potency, µM (titrated, usually from 57.9 µM), without a hit: top-dose activity change, negative = inhibition, usual class: inhibitors. actives 1.2% (n = 410,000). AID 1159524; calls by dose curve; tested in HEK293T cells; further: read-out not given here; potency means the concentration at half of the fitted maximal effect; nearly all actives have a fitted effect of over 45% in size
* hit, by the source's call; [ ] = remark or other dose. Hits are enriched below; roughly 8.3% of the tested compounds scored in any of these assays. Unless noted, the call rests on the fitted dose curve; in most records, active means well fitted curve in the direction sought with a large enough effect; inconclusive means small, poorly fitted or top-dose-only effect, or another doubt; inactive means no such curve, though single readings can be large; an effect the other way counts as inactive or inconclusive. On the % scale 0 is the no-effect control and ±100 the full control effect.

CCN1/C(=C/C(C)=C/c2sc3ccccc3[n+]2CC)Sc2ccccc21 was read as HCV inhibitor 1µM*, LASV entry inh 1.12µM*, FBPA Giardia inh -7.7%, HCMV inh -99.9*, MARV entry inh 1.58µM* and FMDV antiviral 10µM*.
O=C(Nc1nc2ccccc2n1CCN1CCOCC1)c1ccc(COc2ccccc2Br)o1 was read as HCV inhibitor 10µM*, LASV entry inh inconclusive, FBPA Giardia inh -15.5%, HCMV inh inconclusive, MARV entry inh inconclusive and FMDV antiviral -22.5%.
`OCCN1CCN(CC(O)COc2ccc(C34CC5CC(CC(C5)C3)C4)cc2)CC1` (stereo not drawn) gave HCV inhibitor 12.6µM*, LASV entry inh inconclusive, FBPA Giardia inh -10.0%, HCMV inh -95.7*, MARV entry inh inconclusive and FMDV antiviral -16.9%.
`COc1ccc(C(=O)N2CCC3(CC2)CN(c2ccccn2)C3)cc1` gave FBPA Giardia inh 7.5% and FMDV antiviral inconclusive.
Screening O=C(CN(c1cc(C(F)(F)F)ccc1Cl)S(=O)(=O)c1ccccc1)NCCc1ccccc1 returned LASV entry inh -1.8%[46.1 µM], HCMV inh -70.4*, MARV entry inh -5.9%[46.1 µM] and FMDV antiviral 13.4%.
O=C(N/N=C/c1cc2c(cc1Br)OCO2)c1ccccn1 was read as HCV inhibitor -7.9%, LASV entry inh -1.9%, FBPA Giardia inh -4.7%, HCMV inh -20.4, MARV entry inh 12.2% and FMDV antiviral 37.5%.
For COC(=O)[C@@H]1[C@@H](CO)[C@@H]2Cn3c(ccc(Br)c3=O)[C@H]1N2Cc1cc(F)ccc1F the results were HCMV inh 53.6.
For CC(C)N(C(=O)c1ccccc1-c1ccccc1)C(C)C the results were HCV inhibitor inconclusive, LASV entry inh -1.1%, FBPA Giardia inh -7.7%, HCMV inh -4.2, MARV entry inh -19.4% and FMDV antiviral inconclusive.
Screening Cc1nc(N2CCN(C(=O)COc3ccccc3)CC2)c2c(C)c(C)sc2n1 returned HCV inhibitor 12.6µM*, LASV entry inh inconclusive, FBPA Giardia inh 4.5%, HCMV inh -22.8, MARV entry inh inconclusive and FMDV antiviral inconclusive.
For N#Cc1c2n(c3c(=O)n(Cc4ccc(Cl)cc4)cnc13)CCCC2 the results were HCV inhibitor -19.9%, LASV entry inh 1.7%, FBPA Giardia inh 4.9%, HCMV inh -23.0, MARV entry inh inconclusive and FMDV antiviral 0.0%.
Cc1cccnc1NC(=O)c1ccc([N+](=O)[O-])o1 was read as HCV inhibitor 5.0%, LASV entry inh -22.2%, FBPA Giardia inh -14.4%, HCMV inh -76.0*, MARV entry inh 5.5% and FMDV antiviral -1.8%.
Screening Cn1ncc2c(Nc3ccc(-c4ccccc4)cc3)ncnc21 returned HCV inhibitor inconclusive, LASV entry inh 3.66µM*, FBPA Giardia inh -6.0%, HCMV inh inconclusive and MARV entry inh 2.91µM*.
For Cc1cnc(CNc2cc(-c3ccoc3)ncn2)cn1 the results were FBPA Giardia inh inconclusive and FMDV antiviral -22.9%.
`COC(=O)C1=C(c2ccccc2)c2ccccc2S(=O)(=O)N1CC(=O)Nc1ccccc1Cl` gave LASV entry inh -22.1%[46.1 µM], HCMV inh -11.0, MARV entry inh inconclusive and FMDV antiviral -4.0%.
COC(=O)C1=C[C@@H](C(=O)OC)C2C3=C(C(=O)[C@@]2(C)NC(=O)c2ccccc2)[C@H](c2ccccc2)n2c(=O)n(-c4ccccc4)c(=O)n2[C@@H]3C1 (stereo partly drawn) was read as FBPA Giardia inh -2.7%.
`CCOc1ccc(-c2nc(-c3ccc(OC)cc3)no2)cc1OCC` gave HCV inhibitor 7.94µM*, LASV entry inh 4.9%, FBPA Giardia inh -1.5%, HCMV inh 0.7, MARV entry inh 7.3% and FMDV antiviral -1.2%.
For NC(=O)C1=C(c2ccccc2)c2ccccc2C1=O the results were HCV inhibitor -1.3%, LASV entry inh inconclusive, HCMV inh -7.9, MARV entry inh inconclusive and FMDV antiviral 31.6µM*.
Screening CCC(C(=O)Nc1cc(OC)c(NC(=O)c2ccccc2)cc1OC)c1ccccc1 (stereo not drawn) returned HCV inhibitor 11.2µM*, LASV entry inh inconclusive, FBPA Giardia inh -0.1%, HCMV inh 4.3, MARV entry inh 0.9%[46.1 µM] and FMDV antiviral -29.4%.

Assay outcomes as filed in PubChem.
